From PubChem BioAssay
A selection: hits, their analogues and other compounds. The true share with any hit is near 2.6%.
pPAFAH inh: pPAFAH (human) enzyme inhibition; Q13093; recombinant pPAFAH, FP-rhodamine probe fluorescence polarization; inhibition, % at 3.39 µM; 330,000 compounds, 1.5% hits; AID 463082;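 active = inhibition above the mean inhibition across the screen plus 3 SD, cut at about 25% in these data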;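 also: inhibitors block binding of the rhodamine activity-based probe so polarization drops; 0% = enzyme with DMSO and 100% = wells lacking pPAFAH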
PAFAH1B3 FP inh: blocks human PAF acetylhydrolase 1B catalytic subunit 3 | AID 492972 | Q15102 | recombinant PAFAH1B3, FP-rhodamine probe, fluorescence polarization | inhibition, % at 3.39 µM | 340,000 compounds, 0.28% hits;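 active = inhibition above the screen-wide average of all tested compounds plus 3 SD, cut at about 25% in these data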;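 also: 0% = enzyme with DMSO only and 100% = wells lacking PAFAH1B3 protein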
Target sequence (Q15102 whole entry, looked up): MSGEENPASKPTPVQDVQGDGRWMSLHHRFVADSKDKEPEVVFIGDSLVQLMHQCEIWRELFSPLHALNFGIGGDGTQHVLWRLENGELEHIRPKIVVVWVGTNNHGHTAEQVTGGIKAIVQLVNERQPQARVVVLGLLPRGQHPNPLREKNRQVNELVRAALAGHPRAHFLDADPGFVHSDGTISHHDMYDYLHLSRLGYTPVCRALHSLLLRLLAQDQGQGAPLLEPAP
PKA-R1A activ: activators of PKA-R1A complex | AID 504707 | activation, % at 11.4 µM | P00514+P68181 | PKA-R1A dissociation, Cy5-IP20 fluorescence polarization; scaled: DMSO 0%, 113 µM cGMP 100% | 340,000 compounds, 0.083% hits;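 active = percent activation above the mean of all tested compounds plus 3 SD, cut at about 19% in these data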;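 also: higher means more PKAc released from R1A so a rise in polarization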
PAFAH2 inh: PAFAH2 (human) inhibition | recombinant PAFAH2, FP-rhodamine activity probe, fluorescence polarization | inhibition, % at 3.39 µM | 340,000 compounds, 0.99% hits | AID 492956;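 active = inhibition above the mean over all tested compounds plus 3 SD, cut at about 30% in these data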;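 also: inhibitors block probe labeling of enzyme so polarization drops; 0% = enzyme with DMSO and 100% = wells lacking PAFAH2 protein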
PKA-R2B act: activates the human PKA-R2B holoenzyme complex; PKA-R2B holoenzyme dissociation, Cy5-IP20 fluorescence polarization; R2B truncated from residue 108, S112A mutant; 0% DMSO only, 100% 113 µM cGMP; 340,000 compounds, 0.079% hits; activation, % at 11.4 µM; P22694+P31323;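 active = activation above a cutoff set at the mean over all compounds plus 3 SD, cut at about 18% in these data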;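 also: higher means more holoenzyme dissociation and a rise in polarization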
PAFAH1B2 FP inh: PAFAH1B2 (human) inhibition; P68402; recombinant PAFAH1B2, FP-rhodamine activity probe, fluorescence polarization; inhibition, % at 3.39 µM; 340,000 compounds, 1.2% hits;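 active = inhibition above the mean of all tested compounds plus 3 SD, cut at about 24% in these data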;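 also: 0% = enzyme with DMSO and 100% = wells lacking PAFAH1B2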
* = called active by the depositor; . = no result given.

SMILES	pPAFAH inh	PAFAH1B3 FP inh	PKA-R1A activ	PAFAH2 inh	PKA-R2B act	PAFAH1B2 FP inh
O=C(O)C1C2C=CC3(CN(C/C=C/c4ccccc4)C(=O)C13)O2 (stereo not drawn)	31*	-2	-5	8	-2	3
Nc1c(S(=O)(=O)c2cccc(Cl)c2)c2nc3ccccc3nc2n1/N=C/c1ccc(O)c(O)c1	71*	.	.	.	.	.
Cc1ccc(C(=O)OCC(=O)NC(C)C2CC3CCC2C3)cc1N (stereo not drawn)	30*	7	-3	84*	0	7
CC(=NNC(=O)c1ccc(NS(=O)(=O)c2ccc(Br)cc2)cc1)c1cccnc1	7	4	8	-1	2	29*
O=C1NC(=O)/C(=C/c2ccc(-c3cc(C(=O)O)ccc3Cl)o2)S1	18	19	2	3	-2	8
Cc1ccc(NS(=O)(=O)c2ccc(NC(=O)c3ccccc3C(=O)O)cc2)c(C)c1	34*	4	0	4	-3	11
Cc1ccc(C(=O)NCC(=O)NNC(=O)CN(C)S(=O)(=O)c2ccc(Cl)cc2)s1	3	-6	-8	0	-2	9
CC1(c2ccccc2Cl)NC(=O)N(CC(=O)N2c3ccccc3NC(=O)C2(C)C)C1=O (stereo not drawn)	2	-7	6	-3	-4	-2
N#Cc1c(-c2ccccc2)nc(SCC(=O)N2c3ccccc3Sc3ccccc32)[nH]c1=O	3	-9	11	-13	11	24*
O=C(NCC1CCN(Cc2ccccc2F)CC1)Nc1cccc(Br)c1	3	11	0	-5	3	4
CC(C)(C)N(Cc1ccc2c(c1)OCO2)C(=O)/C=C\S(=O)c1ccccc1 (stereo not drawn)	.	6	-6	-6	0	0
O=S(=O)(c1ccccc1)N1CCC(=NO)CC1	-1	10	-9	10	4	8
Cc1ccc(S(=O)(=O)Nc2nc(C)c(C(=O)NNS(=O)(=O)c3cc(C)ccc3C)s2)cc1	14	9	7	13	-9	28*
Oc1ccc(N2CCN(C(=S)NCCc3ccccc3)CC2)cc1	29*	7	-11	-1	-1	1
CN(CCCCCCCCC(=O)/C=N/O)Cc1ccccc1	3	11	4	0	-14	3
COc1ccc(NC(=O)c2c(C(F)(F)F)nn(C)c2Cl)cc1	2	.	.	.	.	.
CCn1cnc2cc(NCc3ccc(Cl)cc3)ccc21	-1	3	-9	-3	-2	32*
Cc1ccn2c(=O)nc(SCC(=O)c3ccc(Cl)cc3)nc2c1	25*	4	-1	6	-7	6
COc1ccc(C(=O)O/N=C(\N)c2ccccc2Cl)cc1OC	7	8	-7	7	2	5
Cc1ccc([N+](=O)[O-])cc1N=Nc1c(-c2ccc([N+](=O)[O-])cc2)[nH]n(C(N)=S)c1=O	.	19	-20	24	-3	15
CC(C(=O)N1CCN(c2ccccc2)CC1)c1ccc([N+](=O)[O-])cc1 (stereo not drawn)	3	-2	1	9	-14	5
O=C(O)c1cccc(N/N=C(\N=Nc2ccccc2)c2ccccc2)c1	25*	-5	-22	17	-8	3
CCOC(=O)[C@@H]1[C@H]2COc3ccc(Br)cc3[C@H]2N2C(=O)N(c3ccc(C)cc3)C(=O)[C@]12C	0	7	5	-6	-5	0
CN(CC(=O)NCC(=O)Nc1ccc(F)cc1)CC(=O)Nc1ccc(Cl)c(C(F)(F)F)c1	.	0	4	0	-16	28*
Cc1ccc(N=C2S/C(=C\c3cn(CC(=O)O)c4ccccc34)C(=O)N2C)cc1	26*	17	2	8	-1	5
Cc1nc2oc3c(NCc4ccccc4)ncnc3c2c2c1COC(C)(C)C2	27*	10	-15	8	-8	8
CC(C)c1ccc(C(C)NCCS(=O)(=O)c2ccc(Br)cc2)cc1 (stereo not drawn)	2	-5	-5	-5	3	26*
